Each structure is given as a SMILES string. Calls of active or inactive are those of the source.

The subject of assay [1] is Human papillomavirus type 1a protein E7 (residues 44-93). Put plainly: HPV1a E7 fragment binders on microarrays, primary screen, biochemical, small-molecule microarray, residues 44-93, 635 nm fluorescence (AID 1108).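 Further: E7 fragment applied at 1 µg/mL in TBST for 1 h at 4 C; score combines spot fluorescence with its signal to noise ratio.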 The note with it: small-molecule microarray binding, fluorescence 635 nm; higher = more signal.
A short description of assay [2]: modulators of HCV replicon luciferase signal, primary screen, HCV replication inhibitor project, Huh7 cells, luciferase reporter (AID 1109).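 Further: huh7 hepatoma cells harbouring a luciferase neomycin HCV replicon reporter; luciferase luminescence as measure of HCV replicon replication; test concentration not given here.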 The conditions noted are these: 48 h, higher = more signal. (In general: Replicon systems follow genome replication, usually without infectious particles.)
For assay [3], the target named is Left-right determination factor 2 (Homo sapiens) (UniProt O00292). Put plainly: LEFTY2 binders on small-molecule microarrays, primary screen, biochemical, small-molecule microarray, 635 nm fluorescence scan (AID 1110). The note with it: LEFTY2 binding, higher = more signal.
Assay [4] has as its target Calmodulin-1 (Homo sapiens) (UniProt P0DP23). Put plainly: CALM1 binders on microarrays, EGTA buffer, profiling panel, biochemical, small-molecule microarray, Cy5-labelled CALM1 (AID 1111).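 Further: labelled calmodulin applied in Tris saline Tween buffer holding calcium plus EGTA and DTT.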 The note with it: Cy5-CALM1 binding fluorescence, higher = more signal.
Assay [5] has the same target. Put plainly: calcium-bound CALM1 binders on microarrays, profiling panel, artefact control for SMM control-protein annotation, biochemical, small-molecule microarray, Cy5-labelled CALM1, plus calcium (AID 1112).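 Further: score merges spot fluorescence with signal to noise from triplicate slides.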 The conditions noted are these: Cy5-CALM1 binding fluorescence, higher = more signal.
The nature of assay [6]: small-molecule microarray binders of probe aWnt5a, primary screen, biochemical, biotinylated probe, 635/667 nm fluorescence (AID 1113).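 Further: score merges 667 nm fluorescence intensity with signal-to-noise per printed feature.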 The note with it: higher = more signal.
Assay [7] can be described thus: small-molecule microarray binders of probe aShh, primary screen, biochemical, biotinylated probe, 635/667 nm fluorescence (AID 1114).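 Further: probe is biotin-labelled aShh protein from a stem cell growth factor screen; measures binding of labelled protein to compounds printed on the slide; score merges feature fluorescence at 667 nm with signal-to-noise.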 The conditions noted are these: higher = more signal.
Assay [8] can be described thus: small-molecule microarray binders of probe aNog, primary screen, biochemical, biotinylated probe, 635/667 nm fluorescence (AID 1115).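 Further: probe is biotinylated aNog protein used at 0.15 µg/mL for 1 h at 4 C; z-score combines 667 nm fluorescence of each spot with its signal to noise.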 The conditions noted are these: higher = more signal.
For assay [9], the target named is Torsin-1A-interacting protein 1 (Homo sapiens) (UniProt Q5JTV8). The assay is described as follows: LAP1 binders from COS7 cell lysate, primary screen, small-molecule microarray, 635/667 nm fluorescence (AID 1116). The conditions noted are these: COS7-hLAP1 lysate binding, 635 nm fluorescence, higher = more signal.
Assay [10] deals with Alpha-bungarotoxin (Bungarus multicinctus) (UniProt P60615). The assay is described as follows: alpha-bungarotoxin binders on microarray, profiling panel, artefact control for SMM control protein annotation, biochemical, small-molecule microarray, Alexa647 label, 635/667 nm fluorescence (AID 1117). The note with it: alpha-BTX-A647 binding fluorescence, higher = more signal.
Assay [11] deals with Albumin (Bos taurus) (UniProt P02769). The assay is described as follows: bovine serum albumin binders on microarray, profiling panel, artefact control for SMM control protein annotation, biochemical, small-molecule microarray, Alexa647 label, 635/667 nm fluorescence (AID 1118).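 Further: score merges 667 nm emission intensity and signal-to-noise per printed compound spot.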 The conditions noted are these: BSA-A647 binding, fluorescence 635 nm, higher = more signal.
The nature of assay [12]: small-molecule microarray binders of probe aXIP, primary screen, biochemical, NeuroSMM set, 635/667 nm fluorescence (AID 1119).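 Further: probe is the protein aXip251-270 applied at 1 µg/mL to compound-printed slides; binding of probe to printed compounds measured as 667 nm fluorescence plus signal to noise.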 The conditions noted are these: higher = more signal, called active from +8 up or from −8 down.
Assay [13] is described as follows: small-molecule binders of probe aNOTCH3, primary screen, biochemical, small-molecule microarray, 635/667 nm fluorescence (AID 1120).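 Further: probe is a biotin-tagged antibody raised against NOTCH3 rather than NOTCH3 protein; score merges spot fluorescence near 667 nm with spot signal to noise.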 The conditions noted are these: higher = more signal.
A short description of assay [14]: small-molecule binders of probe aNOTCH2, primary screen, biochemical, small-molecule microarray, 635/667 nm fluorescence (AID 1121).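 Further: score merges feature fluorescence read at 667 nm with its signal to noise.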 The conditions noted are these: higher = more signal.
The target of assay [15] is Carbonic anhydrase 2 (Homo sapiens) (UniProt P00918). The assay is described as follows: CAII small-molecule binders, profiling panel, biochemical, small-molecule microarray, Alexa647-labelled CAII (AID 1122). The conditions noted are these: CAII-A647 binding fluorescence, higher = more signal.
Assay [16] can be described thus: COS7 lysate on small-molecule microarray, probe aHis, 635 nm (AID 1123).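 Further: z-score combines 667nm fluorescence intensity with signal-to-noise per printed compound spot.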 The note with it: COS7 cell lysate, fluorescence, higher = more signal.
Assay [17] is described as follows: compound binding in COS7 lysate, probe aLAP1, primary screen, cell lysate, small-molecule microarray (AID 1124).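 Further: lysate comes from COS7 cells expressing LAP1 and is applied at 0.3 µg/mL; score merges spot fluorescence near 667 nm with signal-to-noise over triplicate slides.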 The conditions noted are these: probe aLAP1, fluorescence, higher = more signal.
The subject of assay [18] is Sam68 (KHDRBS1). Put plainly: Sam68 small-molecule binders, primary screen, biochemical, small-molecule microarray, 635 nm fluorescence (AID 1125).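 Further: score merges 667 nm channel intensity with signal to noise over triplicate slides.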 The note with it: small-molecule microarray binding, higher = more signal.
Assay [19] deals with Chordin-like protein 2 (CHRDL2). Put plainly: CHRDL2 small-molecule binders, primary screen, biochemical, small-molecule microarray, 635 nm fluorescence (AID 1126).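 Further: printed compound slides probed with Chrdl2 protein at 4 µg/mL for 1 h at 4 C; score merges 667 nm emission intensity with signal to noise over three replicate slides.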 The conditions noted are these: small-molecule microarray binding, fluorescence 635 nm; higher = more signal.
The target of assay [20] is Concanavalin-A (Canavalia ensiformis) (UniProt P02866). Put plainly: ConA small-molecule binders, primary screen, artefact control for SMM control protein annotation, biochemical, small-molecule microarray, Alexa647 label, 635 nm (AID 1127).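 Further: z combines 667 nm emission intensity with signal-to-noise across three replicate slides.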 The conditions noted are these: ConA-A647 binding fluorescence, higher = more signal.
Chain of Concanavalin-A (Canavalia ensiformis) (P02866 whole entry, looked up): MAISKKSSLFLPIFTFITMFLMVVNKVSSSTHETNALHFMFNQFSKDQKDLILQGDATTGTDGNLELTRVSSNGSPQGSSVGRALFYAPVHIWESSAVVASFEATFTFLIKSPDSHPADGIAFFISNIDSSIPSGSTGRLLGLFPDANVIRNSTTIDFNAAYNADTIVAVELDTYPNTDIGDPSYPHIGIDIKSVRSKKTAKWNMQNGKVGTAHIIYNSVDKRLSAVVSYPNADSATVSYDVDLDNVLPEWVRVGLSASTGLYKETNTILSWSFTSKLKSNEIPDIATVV

Chain of Alpha-bungarotoxin (Bungarus multicinctus) (P60615 whole entry, looked up): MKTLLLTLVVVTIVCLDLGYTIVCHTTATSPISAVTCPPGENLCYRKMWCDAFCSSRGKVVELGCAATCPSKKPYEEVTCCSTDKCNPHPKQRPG
Chain of Left-right determination factor 2 (Homo sapiens) (O00292 whole entry, looked up): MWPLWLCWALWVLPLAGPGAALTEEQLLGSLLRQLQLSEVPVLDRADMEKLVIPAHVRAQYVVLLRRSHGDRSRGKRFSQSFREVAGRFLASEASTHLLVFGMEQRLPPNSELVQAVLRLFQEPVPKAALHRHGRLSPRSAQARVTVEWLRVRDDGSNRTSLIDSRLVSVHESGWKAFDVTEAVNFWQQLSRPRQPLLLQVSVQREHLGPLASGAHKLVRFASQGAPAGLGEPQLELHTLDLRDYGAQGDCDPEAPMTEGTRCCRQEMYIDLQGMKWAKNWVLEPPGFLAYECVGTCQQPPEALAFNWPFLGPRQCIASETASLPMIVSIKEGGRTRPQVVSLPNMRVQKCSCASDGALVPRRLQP
Chain of Albumin (Bos taurus) (P02769 whole entry, looked up): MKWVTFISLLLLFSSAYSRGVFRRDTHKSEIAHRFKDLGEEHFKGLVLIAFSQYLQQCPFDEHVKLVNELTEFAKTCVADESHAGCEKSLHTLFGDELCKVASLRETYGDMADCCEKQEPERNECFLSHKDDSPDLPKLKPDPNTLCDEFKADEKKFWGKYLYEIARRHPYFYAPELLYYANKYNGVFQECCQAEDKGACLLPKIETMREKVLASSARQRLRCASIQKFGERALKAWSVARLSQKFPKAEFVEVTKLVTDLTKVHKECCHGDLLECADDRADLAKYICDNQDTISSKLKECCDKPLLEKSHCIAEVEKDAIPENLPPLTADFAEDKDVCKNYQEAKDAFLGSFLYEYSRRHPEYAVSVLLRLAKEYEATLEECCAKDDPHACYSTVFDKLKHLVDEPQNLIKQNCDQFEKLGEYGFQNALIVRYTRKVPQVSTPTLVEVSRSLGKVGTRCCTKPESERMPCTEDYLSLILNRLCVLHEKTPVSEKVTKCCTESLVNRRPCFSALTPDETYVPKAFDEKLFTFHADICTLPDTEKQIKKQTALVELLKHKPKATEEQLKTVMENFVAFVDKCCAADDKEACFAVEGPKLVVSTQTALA
Chain of Torsin-1A-interacting protein 1 (Homo sapiens) (Q5JTV8 whole entry, looked up): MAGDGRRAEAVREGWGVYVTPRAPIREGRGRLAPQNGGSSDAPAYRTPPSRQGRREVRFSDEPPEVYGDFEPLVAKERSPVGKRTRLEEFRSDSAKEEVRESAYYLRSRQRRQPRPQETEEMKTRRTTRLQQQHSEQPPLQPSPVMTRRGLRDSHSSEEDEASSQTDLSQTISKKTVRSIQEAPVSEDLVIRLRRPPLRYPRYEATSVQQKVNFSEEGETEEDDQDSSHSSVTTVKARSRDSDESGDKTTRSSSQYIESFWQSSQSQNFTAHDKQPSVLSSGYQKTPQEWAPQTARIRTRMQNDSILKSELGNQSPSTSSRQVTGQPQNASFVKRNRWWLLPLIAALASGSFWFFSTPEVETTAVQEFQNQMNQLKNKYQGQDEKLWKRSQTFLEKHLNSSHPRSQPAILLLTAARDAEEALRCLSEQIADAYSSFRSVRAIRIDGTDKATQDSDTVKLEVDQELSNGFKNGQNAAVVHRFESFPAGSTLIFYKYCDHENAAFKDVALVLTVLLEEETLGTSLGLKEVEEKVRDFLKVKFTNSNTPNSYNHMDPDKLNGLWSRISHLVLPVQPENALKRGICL

Take `NC(=O)[C@H]1[C@@H]2C(=O)O[C@@H](c3ccccc3)[C@@H](c3ccccc3)N2[C@@H](c2ccc(O)cc2)[C@]12C(=O)Nc1ccc(C#CC3(O)CCCCCC3)cc12`: the composite z-score is 1.45 in assay [1]; 0.6 in [3]; 0.861 in assay [4]; -0.227 in [5]; -0.12 in [6]; 0.534 in assay [7]. For the same compound, the composite z-score is -0.327 in assay [8]; 1.49 in assay [9]; 1.49 in assay [10]; 0.0474 in [11]; 0.205 in assay [13]; -0.0859 in assay [14]. The composite z-score in assay [15] stood at 0.51; in assay [16] it was 2.63; in [17], 0.807; in assay [18], 1.29; in assay [19], 0.412; in [20] it was 1.12. This compound also returned a z-score in assay [2] of -2.61. For the same compound, the composite Z-score in assay [12] is 0.467 (inactive).
Take `COCCOC(=O)N1C(=O)[C@@]2(c3cc(C#CCC(C(=O)OC)C(=O)OC)ccc31)[C@H](C(=O)N1CCCCCCC1)[C@H]1C(=O)O[C@H](c3ccccc3)[C@H](c3ccccc3)N1[C@@H]2c1ccc(O)cc1`: the composite z-score in assay [1] was 1.37; in assay [3], 0.485; in assay [4], 1.1; in assay [5] it was 0.624; in [6], 0.244; in assay [7], -0.0422. Further, the composite z-score in [8] is 2.33; in assay [9] it was 0.166; in [10], 1.3; in [11] it was -0.0345; in assay [13] it was 0.996; in assay [14] it was 0.222. In addition, the composite z-score was 0.387 in assay [15]; 2.34 in [16]; 2.4 in [17]; 1.31 in assay [18]; 1.29 in assay [19]; 0.783 in assay [20]. The same compound came in with a z-score in [2] of -0.586. Also, the composite Z-score in assay [12] was 0.604 (inactive).
As to `O=C1O[C@H](c2ccccc2)[C@H](c2ccccc2)N2[C@H]1[C@@H](C(=O)N1CCN(c3ncccn3)CC1)[C@]1(C(=O)Nc3ccc(C#CCCO)cc31)[C@H]2c1ccc(OCCO)cc1`, the composite z-score in assay [1] is 1.41; in assay [3], 1.35; in assay [4] it was 1.23; in assay [5] it was -0.188; in assay [6], 0.0614; in [7], 0.0141. Further, the composite z-score is 0.242 in [8]; 1.53 in assay [9]; 0.554 in assay [10]; 0.612 in assay [11]; 0.255 in assay [13]; -0.0633 in assay [14]. The composite z-score was 0.296 in assay [15]; 1.96 in assay [16]; 0.924 in assay [17]; 1.3 in assay [18]; 0.944 in assay [19]; 1.11 in assay [20]. Moreover, the z-score in assay [2] was -1.35. Also, in [12], the composite Z-score was 1.38 (inactive).
On to `CC(C)C[C@@H]1NC(=O)[C@@H]2C[C@H](C(=O)NCc3ccc(F)cc3)[C@H](c3ccc(O)cc3)N2C1=O`, for which the composite z-score in [1] was 1.11; in [3] it was 0.1; in [4], 1.35; in assay [5] it was -0.166; in [6] it was -0.147; in assay [7], 0.191. In addition, the composite z-score in assay [8] was -0.319; in assay [9] it was 1.03; in assay [10], 0.896; in assay [11], -0.674; in [13], -0.222; in assay [14], -0.126. For the same compound, the composite z-score in assay [15] came to 0.47; in assay [16] it was 2.61; in assay [17], 0.38; in assay [18] it was 0.425; in assay [19], 0.448; in [20], 1.18. Besides, in [2], the z-score is -0.738. In addition, the composite Z-score in assay [12] is 0.63 (inactive).
Turning to `CC(=O)NCCCC[C@@H]1NC(=O)[C@@H]2C[C@H](C(=O)NCCCC[N+](C)(C)C)[C@H](c3cccc(OCCO)c3)N2C1=O`, the composite z-score in assay [1] was 0.193; in assay [3], 0.0711; in assay [4] it was 0.601; in [5] it was 0.0189; in assay [6] it was -0.122; in assay [7] it was -0.0643. For the same compound, the composite z-score is -0.314 in assay [8]; 0.714 in assay [9]; -0.08 in [10]; -0.134 in assay [11]; 0.0426 in assay [13]; -0.125 in assay [14]. The composite z-score was 0.799 in [15]; 0.661 in assay [16]; 0.331 in assay [17]; -1.33 in assay [18]; 0.349 in assay [19]; -0.0028 in [20]. In assay [2], this compound displayed a z-score of -0.703. Also, in assay [12], the composite Z-score is 0.0725 (inactive).
As to `O=C1C2C=CC(C(O)c3cccc4ccccc34)N(Nc3ccccc3)C2C(=O)N1c1ccccc1` (stereo not given), the composite z-score in [1] was 1.38; in assay [3] it was 0.321; in assay [4], 0.972; in assay [5], -0.8; in [6], 0.0725; in [7], 0.424. In addition, the composite z-score in [8] amounted to 1.05; in assay [9], 0.759; in assay [10], 2.06; in assay [11] it was 0.571; in assay [13], 0.277; in assay [14], 0.0312. Besides, the composite z-score was found to be 0.655 in assay [15]; 2.28 in [16]; 1.47 in [17]; 0.983 in assay [18]; 0.724 in assay [19]; 0.89 in assay [20]. Besides, the z-score in [2] was -1.29. Further, the composite Z-score in [12] was 0.739 (inactive).

Source of the values: PubChem BioAssay.
